Results on 63 compounds are retold here after PubChem BioAssay AID602292 (National Center for Advancing Translational Sciences (NCATS), 2012).

SMILES strings stand for the structures. The campaign covered roughly 1,300 compounds. About 380 (29%) were called active. Roughly 37% stayed inconclusive and do not appear here. The call rests on the fitted dose curve; in most records, active means well fitted inhibition curve with a large enough effect; inconclusive means small, poorly fitted or top-dose-only effect; inactive means flat fitted curve, though single readings scatter. The list shows a part of the results. Entries that show only a call come without a potency.
Potency means the concentration at half of the fitted maximal effect.

The target of the assay is Thyrotropin receptor (Homo sapiens) (UniProt P16473). The assay is described as follows: qHTS for antagonists of the Thyroid Stimulation Hormone Receptor: Hit Validation in Primary Screen. Further: nearly all actives have a fitted effect of over 80% in size. The conditions noted are these: TSHR-expressing cells, cAMP antagonist mode; series mostly up to 58 µM. In outline: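 Competitive HTRF detected cAMP in lysates of TSHR cells, read 30 minutes after antibody and d2 addition at room temperature. Before lysis, cells had 2 hours at 37 deg C with compound plus EC80 TSH, 4nM final.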
Sequence of Thyrotropin receptor (Homo sapiens) (P16473 whole entry, looked up): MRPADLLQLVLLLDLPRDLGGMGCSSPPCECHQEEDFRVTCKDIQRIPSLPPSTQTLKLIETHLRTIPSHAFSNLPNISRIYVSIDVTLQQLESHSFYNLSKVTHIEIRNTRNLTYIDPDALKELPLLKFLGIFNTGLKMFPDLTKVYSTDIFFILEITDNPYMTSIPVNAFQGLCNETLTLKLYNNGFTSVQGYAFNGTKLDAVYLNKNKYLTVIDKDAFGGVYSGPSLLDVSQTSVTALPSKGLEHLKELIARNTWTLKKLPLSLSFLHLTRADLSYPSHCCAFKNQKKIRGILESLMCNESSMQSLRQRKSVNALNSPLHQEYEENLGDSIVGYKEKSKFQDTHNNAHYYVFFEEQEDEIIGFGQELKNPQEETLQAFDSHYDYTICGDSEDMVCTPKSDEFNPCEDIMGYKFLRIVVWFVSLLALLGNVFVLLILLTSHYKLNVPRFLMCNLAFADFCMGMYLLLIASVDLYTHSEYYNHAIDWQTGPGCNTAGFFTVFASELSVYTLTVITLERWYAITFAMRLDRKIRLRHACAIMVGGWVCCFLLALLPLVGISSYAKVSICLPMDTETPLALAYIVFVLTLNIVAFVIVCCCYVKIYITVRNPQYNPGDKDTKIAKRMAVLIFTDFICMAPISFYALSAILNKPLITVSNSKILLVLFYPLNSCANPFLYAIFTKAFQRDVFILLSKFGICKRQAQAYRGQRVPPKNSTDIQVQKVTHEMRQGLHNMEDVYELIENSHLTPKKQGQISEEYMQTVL
(In general: qHTS replaces the single test concentration by a dilution series.)
On to `O=C(Nc1cccc(S(=O)(=O)Nc2ccc(Cl)cc2)c1)c1ccc2c(c1)OCCO2`, for which the Potency was 16.9 µM (active).

Turning to `O=C(/C=C/c1ccc(Cl)cc1Cl)NCCSCc1ccccc1`, the Potency is 21.3 µM (active). Next, `COc1ccc(NS(=O)(=O)c2cc(NC(=O)/C=C/c3cc(OC)ccc3OC)ccc2N2CCCCC2)cc1`: “inactive”; `O=C(c1ccc2c(=O)n(Cc3ccc4c(c3)OCO4)c(=S)[nH]c2c1)N1CCCCC1`: “inactive”. Next, `Cc1ccc(OCc2cc(C(=O)NCC3COCCO3)no2)cc1C` (stereo not drawn): “inactive”; `Cc1ccc(/C=N/n2c(COc3ccccc3)n[nH]c2=S)s1`: “inactive”. Next, `O=[N+]([O-])c1c(Nc2cccc(O)c2)cc(Cl)c2nonc12`: 10.7 µM (active); `O=C(CSc1nnc(-c2ccncc2)n1Cc1ccco1)Nc1nc(-c2ccccc2)cs1`: 21.3 µM (active); `COc1ccc(NC(=S)N(CCCN2CCOCC2)C(C)c2cc3cccc(OC)c3o2)cc1` (stereo not drawn): “inactive”. On to `COc1cccc(CNC(=O)CCCC(=O)NC(C)CCc2ccccc2)c1` (stereo not drawn), for which the Potency entry is “inactive”. Next, `CCCC(=O)OCCNc1cc(Sc2nc3ccccc3[nH]2)c2nonc2c1[N+](=O)[O-]`: 23.9 µM (active); `CCOc1cc(S(=O)(=O)n2cnc(C)c2)ccc1Cl`: “inactive”; `O=C(CCC(=O)Nc1ccccc1)N/N=C/c1ccncc1`: “inactive”.

In the case of `Cc1ccccc1NC(=O)Cc1nc(COC(=O)c2cccc([N+](=O)[O-])c2)cs1`, the Potency entry is “inactive”. Next, `Cc1cc2nc(SCCOC(=O)Nc3ccc(Cl)cc3)nc(C)c2cc1C`: “inactive”; `N#C/C(=N\Nc1cccc([N+](=O)[O-])c1)C(=O)c1ccc(Br)cc1`: 15.1 µM (active); `COc1ccc(CNC(=O)C2CCCN2C(=O)NCc2ccccc2)cc1` (stereo not drawn): “inactive”. Next, `O=[N+]([O-])c1ccc(N=Nc2c(Cl)cc(O)cc2Cl)cc1`: 1.51 µM (active); `COc1ccc(NC2CCCN(C(=O)CCc3cccc(F)c3)C2)cc1` (stereo not drawn): “inactive”. Next, `Cc1ccc(C(=O)Nc2cccc([N+](=O)[O-])c2)cc1S(=O)(=O)Nc1ccc(NC(=O)c2ccccc2)cc1`: “inactive”; `O=C(Nc1nnc(C(F)(F)F)s1)c1ccc(Br)s1`: 10.7 µM (active). As for `COc1ccc(S(=O)(=O)Nc2ccccc2C(=O)Nc2nc(-c3ccc(F)cc3)cs2)cc1OC`, the Potency was 3.38 µM (active). Next, `Cc1ccccc1NC(=O)C1(C)Cc2ccccc2C(=O)O1` (stereo not drawn): “inactive”; `Cc1ccc(NC(=O)Nc2ccc3c(c2)N(C)C(=O)CS3)cc1C`: 30.1 µM (active).

As to `CC(C)S(=O)(=O)C1=NSC2=NC(=O)/C(=C\c3ccc(-c4ccccc4)o3)C(=N)N21`, the Potency was 3.79 µM (active). Turning to `COc1ccccc1CNS(=O)(=O)c1ccc(-n2cccn2)cc1`, the Potency result was “inactive”. Next, `COC(=O)c1ccc(NC(=O)c2ccccc2)o1`: “inactive”; `CN(C)S(=O)(=O)Oc1cccc(C(=O)Nc2ccc(Cl)c(Cl)c2)c1`: 26.9 µM (active); `CCOc1ccc(-n2c(SCC(=O)Nc3cc(C)on3)nc3c(c2=O)SCC3)cc1`: “inactive”. To `O=C1NC(=S)S/C1=C\c1ccc(SCc2ccccc2)o1` belongs 6.01 µM (active). Next, `Cc1ccc(S(=O)(=O)N2CCCC(C(=O)NC3CCCC3)C2)cc1Cl` (stereo not drawn): “inactive”; `O=C(O)c1ccc(Cl)cc1Nc1nc2cc(Cl)ccc2o1`: 26.9 µM (active).

With `O=C(c1cc(COc2cccc3cnccc23)on1)N1CCCC(CCCO)C1` (stereo not drawn), the Potency is 13.5 µM (active). Turning to `CCOc1ccc(-n2c(SCC(=O)NC(C)CC)nc3n[nH]c(C)c3c2=N)cc1` (stereo not drawn), the Potency result was “inactive”. As for `CCN(C(=O)CN1C(=O)COc2ccc(S(=O)(=O)N3CCOCC3)cc21)c1ccc(OC)cc1`, the Potency entry is “inactive”. Consider `CSCC[C@H](NC(=O)c1ccc(Cl)c(S(=O)(=O)N2CCCC2)c1)c1nc2ccccc2[nH]1`, for which the Potency entry is “inactive”. Next, `S=C(Nc1ccc(Oc2ccccc2)cc1)NC1CCCCCC1`: 12 µM (active). To `N/C(=N\OC(=O)Nc1ccccc1)c1cccc(C(F)(F)F)c1` belongs “inactive”. As to `Cc1cc(Cl)c(S(=O)(=O)N2CCSCC2)cc1OCC(=O)NC1CCCCC1`, the Potency was 23.9 µM (active).

Consider `CC1CCCN(S(=O)(=O)c2csc(C(N)=O)c2)C1` (stereo not drawn), for which the Potency entry was “inactive”.

Turning to `COc1ccc(OC)c2c1C(=O)C(Cl)=C(Cl)C2=O`, the Potency is 33.8 µM (active). As to `Cn1nnnc1SCC1=C(C(=O)O)N2C(=O)C(NC(=O)C3CC3c3ccccc3)C2SC1` (stereo not drawn), the Potency result is “inactive”. To `CCOC(=O)c1c(NC(=O)/C=C/C(=O)O)sc(C)c1-c1ccc(Cl)cc1` belongs 21.3 µM (active). To `CC1CC(=O)N(c2ccc(C(C)C)cc2)C(=O)C1` belongs “inactive”. Turning to `Cc1ccc(S(=O)(=O)N2CCN(C(=O)CCn3cncn3)CC2)cc1`, the Potency entry was “inactive”. To `Cc1noc(C)c1COc1ccccc1C(=O)N(C)Cc1ccc(C(C)(C)C)cc1` belongs 30.1 µM (active). Next, `Cc1ccccc1CS(=O)(=O)c1nnc([C@H](Cc2ccccc2)NC(=O)OC(C)(C)C)o1`: 37.9 µM (active); `COc1ccc(NS(=O)(=O)c2cn(C)cn2)cc1Cl`: “inactive”; `CCOC(=O)Cc1csc(NC(=O)COc2ccc(N(C)S(=O)(=O)c3cccs3)cc2)n1`: 23.9 µM (active). Next, `O=C(N[C@H]1C/C=C\C(c2ccc(F)cc2)N(Cc2ccccc2)C(=O)C1)OCC1c2ccccc2-c2ccccc21` (stereo partly drawn): “inactive”; `COc1cccc(OC)c1C(=O)Nc1sc2c(c1C#N)CCC2`: “inactive”.

On to `Cc1cc(C(=O)COC(=O)c2ccc(O)cc2O)c(C)n1-c1ccccc1`, for which the Potency is 23.9 µM (active). In the case of `CCSc1ncc(Cl)c(C(=O)Nc2ccccc2OC)n1`, the Potency entry is “inactive”.

`N#Cc1cccc(NC(=O)COC(=O)c2cc(S(=O)(=O)Nc3ccccc3Cl)ccc2O)c1`: the Potency is 12 µM (active).

As for `C=CS(=O)(=O)c1sc(Cl)c(N2CCOCC2)c1[N+](=O)[O-]`, the Potency is 26.9 µM (active). To `CCc1ccc(-c2cc(C)no2)cc1S(=O)(=O)N1CCN(c2ccccn2)CC1` belongs 30.1 µM (active). Next, `Cc1nn(Cc2ccc(Cl)cc2)c(C)c1NC(=O)c1noc2c1CCc1ccccc1-2`: 16.9 µM (active). To `CCn1nc([N+](=O)[O-])c(C(C#N)c2nc3cc(C(F)(F)F)ccc3s2)c(Cl)c1=O` (stereo not drawn) belongs 2.69 µM (active). Take `COc1ccc(CNC(=O)C(C)OC(=O)c2cccs2)cc1` (stereo not drawn): the Potency result was “inactive”. To `Nc1nnc(COc2ccc(Br)cc2Br)s1` belongs “inactive”. To `CCCCNC(=O)CC1C(=O)N(Cc2ccccc2)C(C)c2nc3ccccc3n21` (stereo not drawn) belongs “inactive”; to `CC1=C(C(=O)OC(C)(C)C)C(c2ccc3ccccc3c2)NC(=O)N1C` (stereo not drawn), “inactive”; to `COc1ccc(Br)cc1/C=N/NC(=O)CN1CCCCC1`, “inactive”.
